Our source for the Potency and viability values is PubChem BioAssay (NCATS).

A short description of experiment [1]: Quantitative High-Throughput drug screen in 47 multiple myeloma cell lines against the NCATS MIPE library collection: H1112_PLB cell viability assay (AID 1918967; also: nearly all actives have a fitted effect of over 30% in size; also: potency is read from the fitted curve at half-maximal effect). A digest of the protocol: (§1)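 Relative luminescence from CellTiter-Glo served as the viability signal, referenced to DMSO-treated (100%) and cell-free medium (0%) controls. Treatment lasted 48 hours at 37C with 500 cells per well.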

Experiment [2] in a line: Quantitative High-Throughput drug screen in 47 multiple myeloma cell lines against the NCATS MIPE library collection: Karpas25_ECACC cell viability assay (AID 1918968; also: nearly all actives have a fitted effect of over 35% in size; also: potency is read from the fitted curve at half-maximal effect). A digest of the protocol: as §1
The nature of experiment [3]: Quantitative High-Throughput drug screen in 47 multiple myeloma cell lines against the NCATS MIPE library collection: KMS27_JCRB cell viability assay (AID 1918970). Also: nearly all actives have a fitted effect of over 30% in size. Also: potency is read from the fitted curve at half-maximal effect. A digest of the protocol: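 Each line is seeded at 500 cells per well and treated with library compounds for 48 hours under 37 °C, 5% CO2. CellTiter-Glo is then added for 5 min at room temperature before median relative luminescence is recorded.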

Experiment [4] in a line: Quantitative High-Throughput drug screen in 47 multiple myeloma cell lines against the NCATS MIPE library collection: KMS12PE_JCRB cell viability assay (AID 1918972). Also: nearly all actives have a fitted effect of over 30% in size. Also: potency is read from the fitted curve at half-maximal effect. An outline of the steps: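 Myeloma cells (500 per well) were exposed to MIPE 4.0 compounds by pin transfer and incubated 48 hours at 37C, 5% CO2. Viability was read as ATP by CellTiter-Glo luminescence, normalised to DMSO (100%) and media-only (0%) wells.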

The nature of experiment [5]: Quantitative High-Throughput drug screen in 47 multiple myeloma cell lines against the NCATS MIPE library collection: NCIH929_DSMZ cell viability assay (AID 1918978). Also: nearly all actives have a fitted effect of over 35% in size. Also: potency is read from the fitted curve at half-maximal effect. An outline of the steps:
(§2)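 Myeloma cells (500/well) treated with MIPE 4.0 compounds for 48 h at 37 °C, 5% CO2. Viability read as ATP via CellTiter-Glo luminescence after 5 min at RT; DMSO-only wells = 100%, media-only = 0% viability.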

A short description of experiment [6]: Quantitative High-Throughput drug screen in 47 multiple myeloma cell lines against the NCATS MIPE library collection: OCIMY1_PLB cell viability assay (AID 1918979). Also: nearly all actives have a fitted effect of over 35% in size. Also: potency is read from the fitted curve at half-maximal effect. An outline of the steps: as §2
The nature of experiment [7]: Quantitative High-Throughput drug screen in 47 multiple myeloma cell lines against the NCATS MIPE library collection: MM1R_ATCC cell viability assay (AID 1918981). Also: nearly all actives have a fitted effect of over 35% in size. Also: potency is read from the fitted curve at half-maximal effect. A digest of the protocol: as §2
Experiment [8] is described as follows: Quantitative High-Throughput drug screen in 47 multiple myeloma cell lines against the NCATS MIPE library collection: LP1_DSMZ cell viability assay (AID 1918982). Also: nearly all actives have a fitted effect of over 35% in size. Also: potency is read from the fitted curve at half-maximal effect. An outline of the steps:
as §2

A short description of experiment [9]: Quantitative High-Throughput drug screen in 47 multiple myeloma cell lines against the NCATS MIPE library collection: KMS28PE_JCRB cell viability assay (AID 1918983). Also: nearly all actives have a fitted effect of over 35% in size. Also: potency is read from the fitted curve at half-maximal effect. An outline of the steps: as §2
Experiment [10] is described as follows: Quantitative High-Throughput drug screen in 47 multiple myeloma cell lines against the NCATS MIPE library collection: L363_DSMZ cell viability assay (AID 1918984). Also: nearly all actives have a fitted effect of over 40% in size. Also: potency is read from the fitted curve at half-maximal effect. An outline of the steps: as §2
The nature of experiment [11]: Quantitative High-Throughput drug screen in 47 multiple myeloma cell lines against the NCATS MIPE library collection: KMS34_JCRB cell viability assay (AID 1918985). Also: nearly all actives have a fitted effect of over 40% in size. Also: potency is read from the fitted curve at half-maximal effect. An outline of the steps:
as §2

A short description of experiment [12]: Quantitative High-Throughput drug screen in 47 multiple myeloma cell lines against the NCATS MIPE library collection: OCIMY7_PLB cell viability assay (AID 1918987). Also: nearly all actives have a fitted effect of over 65% in size. Also: potency is read from the fitted curve at half-maximal effect. An outline of the steps: as §2
The nature of experiment [13]: Quantitative High-Throughput drug screen in 47 multiple myeloma cell lines against the NCATS MIPE library collection: OCIMY5_PLB cell viability assay (AID 1918988). Also: nearly all actives have a fitted effect of over 65% in size. Also: potency is read from the fitted curve at half-maximal effect. An outline of the steps:
as §2

Experiment [14] in a line: Quantitative High-Throughput drug screen in 47 multiple myeloma cell lines against the NCATS MIPE library collection: KMS20_JCRB cell viability assay (AID 1918973). Also: nearly all actives have a fitted effect of over 45% in size. Also: potency is read from the fitted curve at half-maximal effect. A digest of the protocol: as §1
Experiment [15] can be described thus: Quantitative High-Throughput drug screen in 47 multiple myeloma cell lines against the NCATS MIPE library collection: MOLP8_DSMZ cell viability assay (AID 1918977). Also: nearly all actives have a fitted effect of over 45% in size. Also: potency is read from the fitted curve at half-maximal effect. A digest of the protocol: as §2
Experiment [16] in a line: Quantitative High-Throughput drug screen in 47 multiple myeloma cell lines against the NCATS MIPE library collection: MM1S_ATCC cell viability assay (AID 1918980). Also: potency is read from the fitted curve at half-maximal effect; nearly all actives have a fitted effect of over 45% in size. A digest of the protocol:
as §2

The nature of experiment [17]: Quantitative High-Throughput drug screen in 47 multiple myeloma cell lines against the NCATS MIPE library collection: KMS26_JCRB cell viability assay (AID 1918975). Also: nearly all actives have a fitted effect of over 45% in size. Also: potency is read from the fitted curve at half-maximal effect. A digest of the protocol: (§3)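 Steps: seed 500 cells per well; pin-transfer MIPE 4.0 library; incubate 48 h at 37C, 5% CO2, humidified; add CellTiter-Glo, 5 min room temperature; read luminescence.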
The nature of experiment [18]: Quantitative High-Throughput drug screen in 47 multiple myeloma cell lines against the NCATS MIPE library collection: MMM1_PLB cell viability assay (AID 1918976). An outline of the steps:
as §2

A short description of experiment [19]: Quantitative High-Throughput drug screen in 47 multiple myeloma cell lines against the NCATS MIPE library collection: KMS12BM_JCRB cell viability assay (AID 1918971). Also: nearly all actives have a fitted effect of over 35% in size. Also: potency is read from the fitted curve at half-maximal effect. An outline of the steps: as §3
A short description of experiment [20]: Quantitative High-Throughput drug screen in 47 multiple myeloma cell lines against the NCATS MIPE library collection: KMS21BM_JCRB cell viability assay (AID 1918974). Conditions: ATP luminescence, 48 h; viability: at 45.8 µM (top of the series) unless noted. An outline of the steps: as §1

Inconclusive results are not listed. Active and inactive are the calls of the source. Calls follow the shape of the dose curve; as a rule, active = well fitted curve in the direction sought with a large enough effect; inconclusive = small, poorly fitted or top-dose-only effect, or another doubt; inactive = no such curve, though single readings can be large; an effect the other way counts as inactive or inconclusive.

Regarding `COc1ccc([C@@H]2CC(=O)c3c(O)cc(O[C@@H]4O[C@H](CO[C@@H]5O[C@@H](C)[C@H](O)[C@@H](O)[C@@H]5O)[C@@H](O)[C@H](O)[C@@H]4O)cc3O2)cc1O`, the Potency entry in [1], in [2], in experiment [3], in experiment [4], in [5] and in experiment [6] was “inactive” in each case. The Potency entry in experiment [7], in experiment [8], in experiment [9], in [10] and in experiment [11] was “inactive” each time. In addition, the Potency in experiment [12] was 6.62 µM (active); in experiment [13], 13.2 µM (active).
As to `Clc1cccc(Cl)c1NC1=NCCN1`, the Potency result in experiment [1], in experiment [2], in experiment [3], in experiment [4], in experiment [14] and in experiment [15] was “inactive” throughout. Besides, the Potency result in experiment [5], in experiment [6], in experiment [8], in experiment [9], in [10] and in [11] was “inactive” each time. Also, in experiment [16], the Potency is 18.7 µM (active).
Take `OC(CCN1CCCCC1)(c1ccccc1)C1CC2C=CC1C2` (stereo unspecified): the Potency result in [1], in experiment [2], in experiment [3], in [4], in [17] and in [15] was “inactive” in each case. Moreover, the Potency result in experiment [5], in experiment [6], in experiment [8], in [11] and in experiment [13] was “inactive” in each case.
In the case of `Cc1ccc(N(CC2=NCCN2)c2cccc(O)c2)cc1`, the Potency in experiment [1] is 26.4 µM (active); in experiment [2], 4.69 µM (active); in experiment [3] it was 16.6 µM (active); in experiment [18], 2.96 µM (active); in [16] it was 20.9 µM (active); in experiment [9], 5.26 µM (active). The Potency in experiment [10] was 11.8 µM (active); in [13], 23.5 µM (active). Besides, the Potency entry in [14], in experiment [5] and in [6] was “inactive” throughout.
`Cc1cnc(NC(=O)C2=C(O)c3ccccc3S(=O)(=O)N2C)s1`: the Potency entry in experiment [1], in experiment [2], in experiment [3], in experiment [19], in experiment [17] and in experiment [15] was “inactive” throughout. Also, the Potency result in experiment [5], in experiment [6], in experiment [7], in experiment [8], in experiment [11] and in experiment [13] was “inactive” each time.
Consider `CN1CCN(CCCN2c3ccccc3Sc3ccc(C(F)(F)F)cc32)CC1`, for which the Potency in experiment [1] was 7.43 µM (active); in experiment [2] it was 4.18 µM (active); in [14], 16.6 µM (active); in experiment [5] it was 2.09 µM (active); in [16], 1.05 µM (active); in experiment [12], 5.9 µM (active). Also, the Potency entry in [19], in [4], in [17], in experiment [6], in experiment [7] and in experiment [8] was “inactive” in each case. Also, the Potency result in experiment [11] is “inactive”.
Turning to `Nc1nc2ccc(OC(F)(F)F)cc2s1`, the Potency entry in experiment [1], in experiment [2], in [3], in [4], in experiment [14] and in experiment [10] was “inactive” in each case. Moreover, the Potency result in experiment [12] is “inactive”. For the same molecule, the Potency in experiment [16] was 2.64 µM (active).
As to `CC(C)OC(=O)C1=CN(C(=O)c2ccc(F)c(F)c2)CC(C)(C)c2c1[nH]c1ccccc21`, the Potency entry in [1], in experiment [2], in experiment [3], in experiment [14], in [17] and in experiment [15] was “inactive” in each case. In addition, the Potency result in [5], in experiment [8] and in experiment [11] was “inactive” each time.
In the case of `Cc1cc2c(C(C)C)c(O)c(O)c(C=O)c2c(O)c1-c1c(C)cc2c(C(C)C)c(O)c(O)c(C=O)c2c1O`, the Potency was 18.7 µM (active) in experiment [1]; 5.9 µM (active) in experiment [2]; 6.62 µM (active) in experiment [3]; 14.8 µM (active) in experiment [19]; 7.43 µM (active) in experiment [4]; 11.8 µM (active) in [14]. Further, the Potency is 14.8 µM (active) in [17]; 9.35 µM (active) in experiment [5]; 14.8 µM (active) in experiment [6]; 16.6 µM (active) in [16]; 13.2 µM (active) in experiment [7]; 16.6 µM (active) in [8]. Moreover, the Potency in experiment [9] is 18.7 µM (active); in [11], 11.8 µM (active); in experiment [12], 8.33 µM (active); in experiment [13], 14.8 µM (active).
On to `NCCc1ccc(O)c(O)c1`, for which the Potency entry in [1] is “inactive”. For the same molecule, the Potency was 14.8 µM (active) in [2]; 16.6 µM (active) in experiment [3]; 20.9 µM (active) in [4]; 7.43 µM (active) in experiment [18]; 20.9 µM (active) in experiment [15]; 20.9 µM (active) in experiment [16]. The Potency in [8] was 8.33 µM (active); in experiment [10], 23.5 µM (active); in [11], 8.33 µM (active); in [13] it was 20.9 µM (active).
For `NS(=O)(=O)c1cc2c(cc1Cl)NC=NS2(=O)=O`, the Potency result in [1], in [2], in [3], in experiment [4], in [14] and in experiment [17] was “inactive” throughout. Moreover, the Potency result in [15], in experiment [7], in [8], in experiment [10], in experiment [11] and in experiment [12] was “inactive” in each case. Besides, the Potency result in experiment [13] was “inactive”. For the same molecule, the viability (as a rule, a read-out of living cells in per cent, often relative to untreated cells) in experiment [20] is 201% (active).
As to `OCCn1cc(-c2cnc3nnn(Cc4ccc5ncccc5c4)c3n2)cn1`, the Potency entry in [1], in [3], in [5], in experiment [8], in experiment [9] and in [10] was “inactive” in each case. Further, the Potency result in [12] was “inactive”. The Potency in experiment [2] was 14.8 µM (active); in [4], 20.9 µM (active); in experiment [16], 9.35 µM (active); in experiment [7], 18.7 µM (active).
On to `O=NN(CCCl)C(=O)NCCCl`, for which the Potency entry in [1], in experiment [2], in [3], in experiment [4], in experiment [20] and in experiment [15] was “inactive” each time. Besides, the Potency result in experiment [5], in [7], in experiment [8] and in experiment [10] was “inactive” in each case.
In the case of `CC(C)C[C@H](NC(=O)[C@@H](O)[C@H](N)Cc1ccccc1)C(=O)O`, the Potency was 20.9 µM (active) in experiment [1]; 20.9 µM (active) in experiment [2]; 11.8 µM (active) in experiment [14]; 23.5 µM (active) in experiment [17]; 20.9 µM (active) in [18]; 20.9 µM (active) in experiment [15]. In addition, the Potency was 20.9 µM (active) in experiment [5]; 18.7 µM (active) in experiment [16]; 20.9 µM (active) in experiment [7]; 20.9 µM (active) in experiment [8]; 20.9 µM (active) in experiment [12]; 26.4 µM (active) in experiment [13]. The Potency entry in experiment [3] and in experiment [4] was “inactive” in each case.
For the molecule `O=C(C=Cc1ccc(/C=C/C(=O)Nc2ccc(C3=NCCN3)cc2)cc1)Nc1ccc(C2=NCCN2)cc1`, the Potency entry in [1], in experiment [2], in experiment [3], in experiment [4], in [14] and in [15] was “inactive” each time. For the same molecule, the Potency result in experiment [5], in [6], in [8] and in experiment [11] was “inactive” in each case.
